# Test results as given in PubChem BioAssay.
# Where “and” joins values, the source holds several entries; their conditions need not be identical. Equal entries are not always repeated. Calls of active or inactive are those of the source. Unless noted, how the calls were made is not given here.
# Tests used:
# [1] = circadian clock period modulators, cell-based, LOPAC library, luminescence reporter (AID 2774); conditions: circadian reporter cells, at 7 µM, actives lie on both sides;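 further: values are relative to mean of DMSO wells on each plate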
# [2] = liver-stage malaria parasite growth inhibition, primary screen, cell-based, HepG2, luciferase luminescence, HepG2 viability (AID 624349; in the data active means parasite load remaining mostly below about 12%, no sharp cut-off; inactive means mostly above about 10%;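 further: 100% = mean of DMSO negative control wells on the same plate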); conditions: P. berghei liver stage in HepG2, luciferase luminescence, concentration not given here; parasite load remaining: stronger effect = lower value; viability: measured here: HepG2 viability without parasites
# [3] = tested on: Hepatitis C virus NS3 helicase; assay: HCV NS3 helicase inhibitors, primary screen, biochemical, fluorescence polarization, LOPAC1280 library (AID 687035; in the data active means inhibition above about 37%); conditions: Purified HCV NS3 helicase, Cy5-dT15 ssDNA binding fluorescence polarization; stronger effect = higher value; concentration not given here
# [4] = Cy5 fluorescence quenching or enhancement artefacts, artefact control for HCV NS3 helicase inhibitor project, biochemical, LOPAC1280 (AID 687037); conditions: Cy5-DNA-NS3h complex fluorescence interference counterscreen
# [5] = tested on: Aerobactin synthetase IucA (Klebsiella pneumoniae); assay: IucA aerobactin synthetase inhibitors, biochemical, Tocris library, absorbance (AID 1345561); conditions: purified IucA enzyme assay, absorbance (OD) read-out; stronger effect = lower value;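 tested at 8 µM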;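 further: 100% = enzyme without compound and 0% = no enzyme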
# [6] = sensitizers of A549 cells to miR-34 induction, primary screen, imaging, A549 dox-inducible miR-34, nuclei and caspase counts (AID 1347080;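 active means compounds whose cell count with miR-34 switched on is under 0.7 times the count with it off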); conditions: A549 miR-34 inducible, Hoechst nuclei count, 48 h
# [7] = phospholipid biosynthesis inhibitors in animal cells, primary screen, cell-based, LOPAC library, screen 4 (AID 1347384); conditions: phospholipid biosynthesis inhibition screen, at 10 µM
# [8] = survival rescue of mitochondrial mutant cells in low glucose, primary screen, MELAS cybrids, Rieske KO mouse fibroblasts, CellTiter-Glo (AID 1508586;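 active means mean z-score across replicates of 1.96 or higher in either the MELAS or the Rieske mutant cell line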;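 further: z relative to plate mean and SD of compound and empty wells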)
# [9] = viability rescue of complex I mutant cybrids, primary screen, cell-based, galactose medium, ATP luminescence (AID 1645843;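 active means z-score of at least 1.8 in each of two replicates, scored against plate mean and spread of sample wells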;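 further: positive z means more ATP and so rescue of galactose-driven cybrid death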); conditions: complex I mutant cybrid cells, 72 h, stronger effect = higher value
# [10] = stronger effect = lower value, cell number ratio, induced over uninduced
# [11] = measured here: relative caspase fold change +Dox/-Dox
# [12] = measured here: total cells with miR-34 induction, stronger effect = lower value
# [13] = measured here: total cells without miR-34 induction
Structure (SMILES),period change [1],parasite load remaining [2],viability [2],inhibition [3],fluorescence ratio (interference) [4],remaining activity [5],"fold change [6, 10]","fold change [6, 11]","cell count [6, 12]","cell count [6, 13]",outcome [7],"z-score ([8]; MELAS cybrid survival, CellTiter-Glo 48 h, stronger effect = higher value)","z-score ([8]; Rieske KO mouse fibroblast survival, CellTiter-Glo 72 h)",z-score [9]
CN(C(=O)CCCOc1ccc2[nH]c(=O)ccc2c1)C1CCCCC1,-0.015 h (inactive),30.5% (inactive),71.5%,-1% (inactive),1 (inactive),117% (inactive),1.04 (inactive) and 0.982 (inactive) and 0.9 (inactive),2.05 and 0.725 and 1.16,8910 and 7180 and 9490,8530 and 7310 and 10500,inactive,0.542 (inactive),-0.471,-0.385 (inactive) and 0.22 (inactive) and -0.02 (inactive)
CCN(CC)CCOC(=O)c1cc(Cl)c(N)cc1OC,-0.055 h (inactive),,,-6% (inactive),1 (inactive),95% (inactive),0.965 (inactive) and 0.955 (inactive),1.47 and 1.03,10500 and 9010,10800 and 9430,inactive,,,0.75 (inactive) and 0.1 (inactive)
N=C(N)SCCc1cnc[nH]1,0.045 h (inactive),,,-3% (inactive),1 (inactive),120% (inactive),0.923 (inactive) and 0.986 (inactive),1.08 and 0.938,8720 and 7870,9460 and 7980,inactive,,,0.08 (inactive) and 0.435 (inactive)
N[C@H](C(=O)O)c1cc(O)cc(O)c1,0.11 h (inactive),,,-1% (inactive),1.1 (inactive),115% (inactive),1.01 (inactive) and 0.963 (inactive),1.04 and 0.77,10300 and 8780,10200 and 9120,inactive,,,0.215 (inactive) and -0.05 (inactive)
CCCN(CC1CC1)c1nc(C)nc(Nc2c(Cl)cc(Cl)cc2Cl)c1Cl,0.125 h (inactive),,,-2% (inactive),1 (inactive),116% (inactive),1.08 (inactive) and 0.941 (inactive),0.691 and 0.818,9180 and 7650,8510 and 8120,inactive,,,-1.02 (inactive) and -0.83 (inactive)
O=C(OCCN1CCOCC1)C1(c2ccccc2)CCCCC1,-0.085 h (inactive),,,-2% (inactive),1 (inactive),124% (inactive),1.05 (inactive) and 1.02 (inactive),1.06 and 0.742,10700 and 8020,10200 and 7840,inactive,,,-0.08 (inactive) and -0.97 (inactive)
